The values below come from ChEMBL document CHEMBL4513216, “Probing the Open Global Health Chemical Diversity Library for Multistage-Active Starting Points for Next-Generation Antimalarials” (ACS Infect Dis, 2020).

About 2,700 (4%) of roughly 68,000 compounds showed an effect of 50% or more. Only a selection was taken, and strong results are over-represented in it overall.

For this assay, the system named is Plasmodium berghei. Nature of the assay: Screen against P. berghei liver stage (PbLuc), transformed with Luciferase, at 2uM. The assay is classed as functional, HepG2. The note with it: tested at 2 uM.
Turning to `CC(C)(C(=O)NCC(=O)N1CCCC1)c1ccccc1F`, the INHIBITION was 5.47%. The value for `Cn1nc(Br)c2c(NCCCS(N)(=O)=O)ncnc21` was -5.61%. Next, `Cc1noc(C)c1S(=O)(=O)N(CC(N)=O)CC(C)C`: 23.08%; `CS(=O)(=O)NCC1CCCN(C(=O)Nc2ccccc2F)C1` (stereo not drawn): -5.61%. Regarding `CCC(C)NC(=O)CN1CCC2(CC1)OCCO2` (stereo not drawn), the INHIBITION worked out at 34.18%. The value for `CC1(C)CN(C(=O)Nc2cc(C(F)(F)F)c[nH]c2=O)CCO1` was 33.92%. `COCCC(=O)NCCCOC1CCCc2ccccc21` (stereo not drawn): the INHIBITION is listed as -15.49%. With `O=C(c1nc(Cc2c[nH]c3ccccc23)no1)N1CCCC1`, the INHIBITION is listed as 70.87%. Next, `O=C(NCc1ccco1)[C@H]1C[C@H]2OCC[C@H]2N(C(=O)c2ccnnc2)C1`: -14.65%; `CCS(=O)(=O)c1ccccc1C(=O)NCc1ccnc(N(C)C)c1`: 56.67%. The value for `COc1cc(N2C[C@@H]3COC[C@]3(COCc3ccccn3)C2)ncn1` was -14.27%. On to `O=C(c1cccc(S(=O)(=O)NCCc2nccs2)c1)N1CCOCC1`, for which the INHIBITION is reported as 3.58%. The value for `COc1cccc(NC(=O)N(CCC(F)(F)F)C[C@H](O)CO)c1` was 50.6%. Next, `Clc1ccccc1CCN1CCN(c2ccc3nncn3n2)CC1`: 50.77%; `c1ncc(Nc2nccc(C3CCCCN3CC3CCCCC3)n2)cn1` (stereo not drawn): -8.23%. `CC(NC(=O)Cn1cccn1)c1ccc2c(c1)OCCO2` (stereo not drawn): the INHIBITION is reported as 21.39%. The value for `Cn1cc(CN2CCCC(CCc3ccc(F)c(F)c3)C2)cn1` (stereo not drawn) was 64.2%. On to `Cc1cc(CN(C)C(=O)NC(C)Cc2ccco2)no1` (stereo not drawn), for which the INHIBITION is on record as 45.62%. Regarding `CCN(CC)CCn1c(NC(=O)c2scnc2C)nc2ccccc21`, the INHIBITION was found to be -34.06%.

In the case of `CCn1cnnc1CNC(=O)N1CCOC(c2ccccc2Cl)C1` (stereo not drawn), the INHIBITION is 42.19%. In the case of `Cn1cc(CN2CCCC(CCc3ccccc3C(F)(F)F)C2)cn1` (stereo not drawn), the INHIBITION is listed as 24.55%. On to `Cc1c(Cl)cccc1N1CC(c2nnc(N)s2)CC1=O` (stereo not drawn), for which the INHIBITION is on record as 8.41%. Next, `CCC(NC(=O)C1CCN(S(C)(=O)=O)CC1)c1ccc(C)cc1C` (stereo not drawn): 20.49%. The value for `CC1c2ncc(Cn3cccn3)n2CCN1Cc1ccc(F)cc1` (stereo not drawn) was 17.24%; that for `CCCOC(=O)C(C)Sc1nnnn1C1CCOCC1` (stereo not drawn) was 71.4%. The value for `O=C(CC1CCC1)N1CCCC(CO)(CC2CC2)C1` (stereo not drawn) was -12.89%.

Turning to `CN(C)c1ccc(C(=O)Nc2ccn(Cc3ccccn3)n2)cn1`, the INHIBITION was -44.17%. The value for `Cc1noc(C)c1CN1CCn2c(COC(C)C)nnc2C1` was 40.71%; that for `COc1ccccc1[C@@H]1CN(Cc2cnn(C)c2C)C[C@H]1C(=O)O` was 0.12%. The value for `CC(=O)N1CCCC(c2ccc3sc(N)nc3n2)C1` (stereo not drawn) was 17.01%. Next, `O=C(NCCO)c1cc(-c2ccc3c(c2)CCO3)n[nH]1`: 51.31%. As for `Fc1cccc(Cl)c1Cn1ncnc1CSCCN1CCCC1`, the INHIBITION amounted to 2.76%. Next, `O=C(NCCOc1ccc(Cl)cn1)Nc1nccs1`: 50.61%; `Cc1nn(C)c(Cl)c1C(=O)NCC1(C(N)=O)CCOCC1`: 32.02%; `Cc1ccc(CN2CCn3c(CN(C)C(C)C)cnc3C2)s1`: 18.2%.

Consider `O=C(CN1CCC(c2cccc(F)c2)C1)NCC(F)(F)F` (stereo not drawn), for which the INHIBITION was 20.28%. Next, `COCCOCC(=O)NCCCOC1CCCc2ccccc21` (stereo not drawn): 12.22%. Consider `CC(C)c1ncncc1C(=O)N1CCN(Cc2cscn2)CC1`, for which the INHIBITION is on record as -43.47%. The value for `Cn1cc(CN2CCCC(CCc3c(F)cccc3F)C2)cn1` (stereo not drawn) was 43.27%; that for `CN(C)C(=O)c1cccc(CCNS(=O)(=O)c2ccccc2)c1` was 49.08%; that for `COc1cccc(C(=O)N2CCN(CC(O)c3ccccc3)CC2)c1` (stereo not drawn) was 55.25%.

On to `CC(Cc1ccccc1Cl)NC(=O)Nc1cnn(CC(N)=O)c1` (stereo not drawn), for which the INHIBITION stood at -7.81%. Next, `CCNC(=O)[C@@H]1C[C@@H](NC(=O)CSC)CN1Cc1ccncc1`: 16.05%; `O=C(CN1C(=O)CCC1=O)N1CCOCC1`: 9.1%. Next, `NC(=O)c1nc(COc2ccc3c(c2)OCO3)no1`: 54.49%; `CCc1nc(C2CCCN2C(=O)c2ccc(N(C)C)nn2)no1` (stereo not drawn): 5.91%. For `Cc1cnn(CC2CCCCN2C(=O)c2ccc3[nH]nnc3c2)c1` (stereo not drawn), the INHIBITION was 39.32%. `CCc1nc(C2CCCN2CCn2cncn2)no1` (stereo not drawn): the INHIBITION is 58.49%. Next, `CCCC(=O)N1CCC2(CC1)CC(NC(C)=O)c1ccccc1O2` (stereo not drawn): -25.44%; `CN(C)S(=O)(=O)N1CC[C@]2(C[C@H](OCc3ccccn3)CO2)C1`: -51.66%; `COCC(=O)N1CCc2cccc(S(=O)(=O)N3CCOCC3)c2C1`: 13.24%. The value for `Cc1nc(O)c2nnn(C[C@H]3CCCN3C(=O)C(C)(C)C)c2n1` was -47.12%; that for `COc1ncccc1C1CC(=O)NCc2nc3ccccn3c21` (stereo not drawn) was 29.41%.

Regarding `c1cc(-c2nnn3c2COC(CNCc2nccs2)C3)ccn1` (stereo not drawn), the INHIBITION is 16.87%.

Take `COC1CCN(CCNC(=O)NC(C)c2cccc(Cl)c2)CC1` (stereo not drawn): the INHIBITION came out at -23.58%. Next, `Cn1nccc1CCC(=O)N1CCCC(Cc2cccnc2)C1` (stereo not drawn): -24.85%.

Take `Cc1cccc(N2CCC(NC(=O)CCCc3cccs3)CC2)n1`: the INHIBITION worked out at -52.85%. Consider `c1ccc(-c2cc(CNCCCC3CCOC3)c3nnnn3c2)cc1` (stereo not drawn), for which the INHIBITION worked out at 22.81%. The value for `COc1ccc(S(=O)(=O)Cc2cc(C)on2)cc1` was 21.24%; that for `CCC1=NC(SCC(=O)c2ccc(C)cc2)c2cc(CC)sc2N1` (stereo not drawn) was 33.58%. Next, `COCCNC(=O)[C@H]1C[C@@H]2CCN(CCc3ccccc3)C[C@H]2O1`: -56.44%; `CCn1cncc1-c1nc2c([nH]1)CC(C)(C)CNC2=O`: 50.61%. The value for `C[C@@H]1CN(C2CCN(c3ccccc3F)CC2)C[C@]1(C)O` was 43.44%; that for `CC(C)Nc1ncccc1C(=O)NC1CC(=O)N(CC(F)(F)F)C1` (stereo not drawn) was 16.87%; that for `COC(=O)c1ccc2ccn(CC3CCCO3)c(=O)c2c1` (stereo not drawn) was 52.21%. Take `O=C(Nc1ccc(F)cc1F)N(CCC(F)(F)F)C[C@H](O)CO`: the INHIBITION is recorded as 66.83%. Next, `CC(C)Oc1ccccc1CNC(=O)N(C)C(C)CS(C)(=O)=O` (stereo not drawn): -25.21%; `O=C(C1CCCC1)N1CCC2(CC1)OCCO2`: -29.58%.

As to `CN(C)CCOC1CC2(CCN(c3cnccn3)CC2)c2ccccc21` (stereo not drawn), the INHIBITION was 20.21%. Next, `CN(CC1CCCO1)C1CCN(CCc2ccccn2)CC1` (stereo not drawn): 14.82%. `CCCC(=O)N1CCC2(CC1)OCCO2`: the INHIBITION is reported as 38.51%. The value for `CS(=O)(=O)NCc1cncc2c1CCN(CC1CCOC1)C2` (stereo not drawn) was 52.05%. As for `CCNC(=O)[C@@H]1C[C@@H](NC(=O)c2cccn2C)CN1CCCSC`, the INHIBITION is listed as 29.89%. Regarding `CCc1nc(CC(=O)NCC2(C(N)=O)CCOCC2)cs1`, the INHIBITION was found to be 55.36%. As to `O=C1CCCCCN1Cc1ncnn1Cc1c(F)cccc1Cl`, the INHIBITION was 29.98%. Turning to `CCN1CCc2c(CNC(=O)c3nccn3C)cncc2C1`, the INHIBITION is 10.71%. For the compound `O=C(O)[C@@H]1CN(C(=O)CN2Cc3ccccc3C2)C[C@H]1c1ccncc1`, the INHIBITION came out at 27.42%. The value for `CC(C)(C)c1nnc(CN2CCCC2Cn2cncn2)o1` (stereo not drawn) was -13.06%; that for `O=C(C1CCCN(C2CCOCC2)C1)N1CCc2ncccc2C1` (stereo not drawn) was 34.71%; that for `COc1cc(C(=O)N2CCC(c3n[nH]c(C4CC4)n3)CC2)ccc1C` was 10.5%.

On to `CN(Cc1cccnc1)C1CC2(CCN(Cc3ccccn3)CC2)C1`, for which the INHIBITION was 27.9%. Take `COc1ccc(CN2CCC=C(C(C)NC(C)=O)C2)cc1` (stereo not drawn): the INHIBITION is on record as 60.13%. Next, `COc1ccccc1CN(Cc1cccnc1)Cc1nccs1`: 32.97%. Next, `C[C@H]1CN2C[C@H](O)CC2CN1Cc1ccc2nccnc2c1` (stereo partly drawn): -36.08%; `Cn1cnc(S(=O)(=O)Nc2cc(C(N)=O)ccc2Cl)c1`: -53.5%; `O=C(c1cccc(OC2CCCC2)c1)N1CCCC(n2cncn2)C1` (stereo not drawn): 27.55%. The value for `COc1cccc(S(=O)(=O)Cc2cc(C)on2)c1` was 57.59%.

For the compound `Cc1cn(CC(=O)Nc2cc(C(C)C)nn2C)cn1`, the INHIBITION is given as 5.93%. The value for `CC(CNC(=O)NCc1ccsc1)CC1(C)OCCO1` (stereo not drawn) was -35.5%; that for `CC(=O)N(Cc1noc(C)n1)C1CCN(Cc2ccncc2Cl)C1` (stereo not drawn) was 53.72%; that for `COc1cnc(N2CCCC(c3ncc[nH]3)C2)nc1` (stereo not drawn) was 6.39%. The value for `COCC1CC2(CCN(c3cc(OC)ncn3)CC2)CN1C(C)C` (stereo not drawn) was -0.45%; that for `Cc1cccc(N2CC(c3nnc(N)s3)CC2=O)c1` (stereo not drawn) was 52.23%. Next, `CN(Cc1c(F)cccc1Cl)C(=O)Cn1cnc(C#N)n1`: -6.73%; `CCC(c1ccc(F)cc1)N1CCn2c(CO)nnc2C1` (stereo not drawn): 18.76%. Take `CCc1ncncc1C(=O)N1CCN(Cc2ccsc2)CC1`: the INHIBITION is -45.83%. The value for `Cc1nc(O)c2nnn(C[C@H]3CCCN3C(=O)c3ccccc3F)c2n1` was 33.64%; that for `CCC[C@H]1CN(S(=O)(=O)c2ccccc2)C[C@@H]1N` was 24.12%; that for `CN1CCc2c(C#N)c(NCc3cccnc3)n3cnnc3c2C1` was -48.47%. Next, `Cc1ccc2c(c1)OC(C)CN2C(=O)c1c[nH]c(C)cc1=O` (stereo not drawn): -33.29%. The value for `Cc1noc(CN(C)CC2CCCN(CCc3ccc(Cl)cc3)C2)n1` (stereo not drawn) was 35.26%; that for `NCC1(c2cccc(C(F)(F)F)c2)CC1` was 74.11%. For the compound `COc1ccccc1CCNC(=O)N(C)C(C)CS(C)(=O)=O` (stereo not drawn), the INHIBITION is 50.46%. As for `COCCN1CCC2(CC1)CC(N1CCOCC1)c1cc(C)ccc12` (stereo not drawn), the INHIBITION is reported as -6.8%. The value for `CCC1CN(C(=O)c2cc(CN(C)CCc3ccccc3)on2)CCO1` (stereo not drawn) was -11.41%. The value for `CCS(=O)(=O)CCNC(=O)[C@@]12CNC[C@@H]1CN(C1CCCC1)C2` was -13.8%; that for `CC(=O)N1CCC2(CC1)CN(C)C(=O)C[C@H]2C(F)(F)F` was 64.92%. For `CS(=O)(=O)N1C[C@H](C(=O)Nc2cccnc2)[C@@H]2CCO[C@@H]2C1`, the INHIBITION amounted to 51.27%. Next, `Cc1noc(CN(C)CC(c2cccs2)N2CCOCC2)n1` (stereo not drawn): 28.88%; `CC(C(=O)NCc1ccnc(N2CCCCCC2)c1)n1cccn1` (stereo not drawn): 53.33%; `CC(NC(=O)c1ccc(Cl)cc1)c1nnc(SCC(N)=O)n1C` (stereo not drawn): 14.46%. As for `COc1ccc2nnc(CCC(=O)Nc3nc4c(s3)CCCCC4)n2n1`, the INHIBITION is recorded as 48.59%. The value for `O=C(N1CCCC1)N1CCOCC2(CCN(Cc3cccs3)C2)C1` (stereo not drawn) was 25.31%.
